Values without a mark were called inactive. Inconclusive results are not listed. The source made the active and inactive calls. Unless noted, the call rests on the fitted dose curve; in most records, active means well fitted curve in the direction sought with a large enough effect; inconclusive means small, poorly fitted or top-dose-only effect, or another doubt; inactive means no such curve, though single readings can be large; an effect the other way counts as inactive or inconclusive.

Test [1] addresses Cytochrome P450 2D6 (Homo sapiens) (UniProt P10635). As to the kind of experiment: Cytochrome P450 family 2 subfamily D member 6 (CYP2D6) small molecule antagonists: luciferase biochemical (cell-free) qHTS assay (AID 1645840; active means well fitted curve in the direction sought with a large enough effect in the repeat runs; an effect the other way counts as inactive or inconclusive; further: nearly all actives have a fitted effect of over 55% in size; further: potency means the concentration at half of the fitted maximal effect). In outline:
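P450-Glo luminescent screen: recombinant CYP2D6 enzyme–proluciferin substrate mix preincubated with compound 10 min at room temperature, then NADPH regeneration added for 1 h at room temperature. Detection reagent added for 20 min; luciferin light read as relative luminescence units.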
In general terms: In qHTS, concentration-response curves come from the screen itself.

Test [2] has as its target Cytochrome P450 2C9 (Homo sapiens) (UniProt P11712). As to the kind of experiment: Cytochrome P450 family 2 subfamily C member 9 (CYP2C9) small molecule antagonists: luciferase biochemical (cell-free) qHTS assay (AID 1645842; active means well fitted curve in the direction sought with a large enough effect in the repeat runs; an effect the other way counts as inactive or inconclusive; further: nearly all actives have a fitted effect of over 55% in size; further: potency means the concentration at half of the fitted maximal effect). In outline:
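Luminescence, after 20 min with luciferin detection reagent, reflected CYP2C9 turnover during a 1 h NADPH-driven reaction at 37C. Enzyme-substrate mix contained 0.4% bovine serum albumin and was preincubated with compound 10 min at room temperature.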

The nature of test [3]: Viability counterscreen for antagonist of constitutive androstane receptor (CAR) against the NCATS DSHEA and TCM libraries (AID 1794837).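 Further: compound exposure lasted 24 h before viability reading; 0% is about no effect.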 A digest of the protocol:
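HepG2-CYP2B6-hCAR cells (2,500/well) were allowed to attach for 5 h, then exposed to compounds with 48 uM CITCO for 24 h at 37C. Viability was read by CellTiter-Fluor fluorescence after 1 h.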
(In general: Counterscreens check selectivity or assay interference.)

The nature of test [4]: Viability counterscreen for agonist of constitutive androstane receptor (CAR) against the NCATS DSHEA and TCM libraries (AID 1794838). Further: 0% is about no effect. A digest of the protocol: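 HepG2-CYP2B6-hCAR cells (2,500/well) attached 5 h, then got compounds plus 0.75 uM PK11195 final. After 24 h at 37C, viability read by CellTiter-Fluor fluorescence (Ex/Em 405/540 nm).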
For test [5], the target named is Nuclear receptor subfamily 1 group I member 3 (Homo sapiens) (UniProt Q14994). As to the kind of experiment: Primary qHTS for agonist of constitutive androstane receptor (CAR) against the NCATS DSHEA and TCM libraries (AID 1794839).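 Further: HepG2 cells expressing human CAR with a CYP2B6 reporter plus PK11195 antagonist; 0% is about no effect.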 In outline:
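HepG2-CYP2B6-hCAR cells (2,500/well) were attached for 5 h, then treated for 24 h at 37 °C with compounds plus 0.75 µM PK11195. Luciferase luminescence (ONE-Glo) was read, with CellTiter-Fluor viability (Ex/Em 405/540 nm).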

The nature of test [6]: HepG2 viability counterscreen (readout 2: ATP content) against the NCATS DSHEA and TCM libraries (AID 1794840).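 Further: HepG2 cells exposed to substances for about 24 h; 0% is about no effect.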 A digest of the protocol:
(§1)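 HepG2 cells (1,000 cells/well) attached ~4 h, then treated ~24 h at 37C with substances. Protease activity read by GF-AFC (25 uM final, 30 min, Ex/Em 380/510 nm); ATP content then by CellTiter-Glo luminescence.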

A short description of test [7]: HepG2 viability counterscreen (readout 1: protease activity) against the NCATS DSHEA and TCM libraries (AID 1794841).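 Further: cells exposed to compounds for about 24 h before the protease read; 0% is about no effect.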 In outline:
as §1

The target of test [8] is Cytochrome P450 3A4 (Homo sapiens) (UniProt P08684). In words: qHTS for inhibitors of CYP3A4 against the NCATS DSHEA and TCM libraries (AID 1919971).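 Further: on the % scale 0 is the no-effect control and ±100 the full control effect; inhibition lowers luminescence from luciferin made by CYP3A4.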 A digest of the protocol:
(§2)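 Read-out is luminescence after P450-Glo detection (30 min, RT). Before that: 15 min compound–enzyme preincubation, then 30-45 min reaction with 1x NADPH regeneration solution, substrate concentration isoform-specific.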

For test [9], the target named is Cytochrome P450 2D6 (Homo sapiens) (UniProt P10635). As to the kind of experiment: qHTS for inhibitors of CYP2D6 against the NCATS DSHEA and TCM libraries (AID 1919972). Further: on the % scale 0 is the no-effect control and ±100 the full control effect. A digest of the protocol:
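Luminescent P450-Glo read-out of CYP2D6 turnover of a luciferin substrate after NADPH-driven reaction of 30-45 min at room temperature. Compounds were first preincubated 15 min with enzyme at titrated concentrations; quinidine was the intraplate control.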

The target of test [10] is Cytochrome P450 2C9 (Homo sapiens) (UniProt P11712). In words: qHTS for inhibitors of CYP2C9 against the NCATS DSHEA and TCM libraries (AID 1919973).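 Further: luminogenic pro-luciferin CYP2C9 substrate turned into luciferin with NADPH regeneration; series mostly up to about 34 µM; on the % scale 0 is the no-effect control and ±100 the full control effect.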 In outline:
as §2

Test [11] has as its target Cytochrome P450 2C19 (Homo sapiens) (UniProt P33261). As to the kind of experiment: qHTS for inhibitors of CYP2C19 against the NCATS DSHEA and TCM libraries (AID 1919974).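 Further: luminescence from luciferin released by CYP2C19 oxidation of a pro-luciferin substrate; on the % scale 0 is the no-effect control and ±100 the full control effect.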 In outline:
as §2

A short description of test [12]: KB-3-1 P-gp reporter qHTS against the NCATS DSHEA and TCM libraries (AID 1919975). Further: 0% is about no effect. A digest of the protocol:
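Parental KB-3-1 human cervical adenocarcinoma cells (500 cells/well, DMEM + 10% FBS) were treated with substances for ~72 h at 37C; viability was read by CellTiter-Glo luminescence.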

Test [13] deals with Cytochrome P450 1A2 (Homo sapiens) (UniProt P05177). In words: qHTS for inhibitors of CYPIA2 against the NCATS DSHEA and TCM libraries (AID 1919976).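 Further: light from luciferin formed by CYP1A2 from a pro-luciferin substrate; series mostly up to about 37 µM; on the % scale 0 is the no-effect control and ±100 the full control effect.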 A digest of the protocol:
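CYP1A2 + luciferin substrate, 100 mM KPO4-type buffer; cmpd 15 min RT; 1x NADPH regen, 30-45 min RT dark; detection reagent 30 min RT; luminescence. Minus-enzyme wells as background; furafylline intraplate control.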

A short description of test [14]: qHTS Counterscreen for compound interference against the NCATS DSHEA and TCM libraries (AID 1919978). Further: % of control where 0% means no effect. As to conditions: firefly luciferase detection reagent interference, luminescence. A digest of the protocol: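 D-luciferin (1 uM final) or 100 mM potassium phosphate buffer alone was preincubated 15 min at RT with compounds (19.5 nM to 39.8 uM final). Luciferin detection reagent was then added and luminescence read after 30 min at RT.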

Test [15] is described as follows: Dual reporter qHTS for agonist of Pregnane X Receptor (hPXR) against the NCATS DSHEA and TCM libraries: Fluorescence readout (AID 1920058). Further: 0% is about no effect. A digest of the protocol: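 HepG2 hPXR-Luc, 2000 cells/well, 5 h attach; cpds ~24 h, 37 °C/5% CO2; CellTiter-Fluor 1 h; fluor. Ex/Em 405/540 nm = viability.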
In test [16] the target is Nuclear receptor subfamily 1 group I member 2 (Homo sapiens) (UniProt O75469). In words: Dual reporter qHTS for agonist of Pregnane X Receptor (hPXR) against the NCATS DSHEA and TCM libraries: Luminescence readout (AID 1920059). Further: 0% is about no effect. In outline: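 hPXR-Luc HepG2 cells, 2000/well in 5% charcoal-stripped FBS medium, attached 5 h, then exposed 24 h at 37C to compounds. Viability by CellTiter-Fluor, then luciferase luminescence with ONE-Glo.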
Chain of Nuclear receptor subfamily 1 group I member 2 (Homo sapiens) (O75469 whole entry, looked up): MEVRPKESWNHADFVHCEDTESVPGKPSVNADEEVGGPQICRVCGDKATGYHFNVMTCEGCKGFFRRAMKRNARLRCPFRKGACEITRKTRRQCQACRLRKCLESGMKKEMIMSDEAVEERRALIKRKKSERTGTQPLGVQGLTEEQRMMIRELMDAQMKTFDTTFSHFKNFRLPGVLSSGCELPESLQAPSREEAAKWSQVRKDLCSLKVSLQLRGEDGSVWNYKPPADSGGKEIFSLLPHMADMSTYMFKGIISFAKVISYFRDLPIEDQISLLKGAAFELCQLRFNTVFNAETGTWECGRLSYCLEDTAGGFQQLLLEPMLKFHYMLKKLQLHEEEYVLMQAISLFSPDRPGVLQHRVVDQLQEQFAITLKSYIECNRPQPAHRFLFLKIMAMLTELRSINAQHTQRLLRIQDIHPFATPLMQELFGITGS

For test [17] the target is unchanged. As to the kind of experiment: Dual reporter qHTS for antagonist of Pregnane X Receptor (hPXR) against the NCATS DSHEA and TCM libraries: Luminescence Readout (AID 1920060).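 Further: HepG2 cells carrying hPXR luciferase reporter stimulated with rifampicin at 2 µM; 0% is about no effect.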 In outline: (§3)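 hPXR-Luc HepG2 cells exposed 24 h at 37 C to compounds with 2 uM rifampicin in antagonist mode; luciferase luminescence measured by ONE-Glo, with CellTiter-Fluor viability read beforehand.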

Test [18] in a line: Dual reporter qHTS for antagonist of Pregnane X Receptor (hPXR) against the NCATS DSHEA and TCM libraries: Fluorescence Readout (AID 1920061). Further: 0% is about no effect. In outline:
as §3

Test [19] addresses Glutathione peroxidase 1 (Homo sapiens) (UniProt P07203). As to the kind of experiment: Primary qHTS Assay for Inhibitors of Recombinant Selenoprotein Glutathione Peroxidase 1 (GPX1) (AID 1845191). Further: nearly all actives have a fitted effect of over 65% in size. In outline:
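GR-coupled assay: compounds preincubated 30 min at room temperature with GPX1, then reaction started with CHP; final 10 nM GPX1, 1 mM GSH, 0.5 mM CHP, 0.5 mM NADPH, 100 nM GR, 0.01% BSA, pH 7.5 Tris buffer. NADPH fluorescence (340/450 nm) read at 0 and 15 min.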

In test [20] the target is Phospholipid hydroperoxide glutathione peroxidase GPX4 (Homo sapiens) (UniProt P36969). As to the kind of experiment: Primary qHTS Assay for Inhibitors of Recombinant Selenoprotein Glutathione Peroxidase 4 (GPX4) (AID 1845192). Further: nearly all actives have a fitted effect of over 65% in size. In outline: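 GR-coupled assay: recombinant GPX4 preincubated 30 min with compound at room temperature; final 200 nM GPX4, 1 mM GSH, 0.5 mM cumene hydroperoxide, 0.5 mM NADPH, 100 nM GR, 0.01% BSA, pH 7.5 Tris. NADPH fluorescence (340/450 nm) read at 0 and 15 min.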
Chain of Phospholipid hydroperoxide glutathione peroxidase GPX4 (Homo sapiens) (P36969 whole entry, looked up): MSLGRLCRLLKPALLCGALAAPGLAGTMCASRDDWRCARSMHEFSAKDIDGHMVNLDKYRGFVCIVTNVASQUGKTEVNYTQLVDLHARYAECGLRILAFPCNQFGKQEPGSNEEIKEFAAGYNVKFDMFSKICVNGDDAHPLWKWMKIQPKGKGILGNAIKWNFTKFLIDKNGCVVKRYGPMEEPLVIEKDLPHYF

Test [21] concerns the target Tumor susceptibility gene 101 protein (Homo sapiens) (UniProt Q99816). In words: qHTS Assay for Iinhibitors of HIV-1 Budding by Blocking the Interaction of PTAP/TSG101: Hit Validation (AID 651600). Further: potency means the concentration at half of the fitted maximal effect; nearly all actives have a fitted effect of over 70% in size. A digest of the protocol: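 Fluorescence polarization binding assay: Tsg101 binding domain (10 uM final) pre-dispensed with compounds, then FITC-labeled PTAP-motif peptide (50 nM final) added; 20 min at r.t. in HEPES pH 7.5 buffer with NaCl, Tween 20, EDTA, TCEP.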

Test [22] has as its target Rap guanine nucleotide exchange factor 3 (Homo sapiens) (UniProt O95398). As to the kind of experiment: Confirmatory qHTS for antagonist of cAMP-regulated guanine nucleotide exchange factor 3 (EPAC1) (AID 1645880).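 Further: plate controls were DMSO only for no effect and full effect of the ATA control for full effect; nearly all actives have a fitted effect of over 55% in size.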 In outline: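 Nucleotide exchange uses 100 nM EPAC1, 250 nM RAP1B-BODIPY-GDP and 50 uM GDP, with compounds in a concentration-titration series. After 5 min at room temperature, fluorescence (480 nm ex/540 nm em) is read every 5 min for 30 min. Data are normalized to control ATA and DMSO.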

Test [23] has the same target. In words: Confirmatory qHTS for agonist of cAMP-regulated guanine nucleotide exchange factor 3 (EPAC1) (AID 1645881).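 Further: EPAC1 catalysed release of BODIPY-GDP from Rap1B seen as fluorescence loss; 100% = effect of cAMP agonist control; nearly all actives have a fitted effect of over 75% in size.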
The target of test [24] is Rap guanine nucleotide exchange factor 4 (Homo sapiens) (UniProt Q8WZA2). In words: Confirmatory qHTS for agonist of cAMP-regulated guanine nucleotide exchange factor 4 (EPAC2) (AID 1645884).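 Further: nucleotide exchange releases bodipy-GDP from Rap1 and this lowers its fluorescence; on the % scale 0 is the no-effect control and ±100 the full control effect; nearly all actives have a fitted effect of over 65% in size.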
For test [25] the target is unchanged. In words: Confirmatory qHTS for antagonist of cAMP-regulated guanine nucleotide exchange factor 4 (EPAC2) (AID 1645885). Further: potency means the concentration at half of the fitted maximal effect; nearly all actives have a fitted effect of over 25% in size.
Test [26] addresses Rap guanine nucleotide exchange factor 3 (Homo sapiens) (UniProt O95398). As to the kind of experiment: Counterscreen qHTS for antagonist of cAMP-regulated guanine nucleotide exchange factor 3 (EPAC1) (AID 1645888).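 Further: fluorescence loss as bound BODIPY-GDP is released from Rap1B; % of control where 0% means no effect.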 In outline:
(§4)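 Rap1B–BODIPY-GDP (250 nM) with 50 uM GDP; compounds pin-transferred to 9.74 nM–152 uM final (activator) or from 7.32 nM upwards (inhibitor). Fluorescence Ex/Em 480/540 nm read at 5 and 30 min, then after adding cAMP or buffer, at room temperature.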

The target is the same in test [27]. As to the kind of experiment: Counterscreen qHTS for agonist of cAMP-regulated guanine nucleotide exchange factor 3 (EPAC1) (AID 1645889). Further: % of control where 0% means no effect; nearly all actives have a fitted effect of over 40% in size. In outline:
as §4

Chain of Cytochrome P450 3A4 (Homo sapiens) (P08684 whole entry, looked up, canonical isoform): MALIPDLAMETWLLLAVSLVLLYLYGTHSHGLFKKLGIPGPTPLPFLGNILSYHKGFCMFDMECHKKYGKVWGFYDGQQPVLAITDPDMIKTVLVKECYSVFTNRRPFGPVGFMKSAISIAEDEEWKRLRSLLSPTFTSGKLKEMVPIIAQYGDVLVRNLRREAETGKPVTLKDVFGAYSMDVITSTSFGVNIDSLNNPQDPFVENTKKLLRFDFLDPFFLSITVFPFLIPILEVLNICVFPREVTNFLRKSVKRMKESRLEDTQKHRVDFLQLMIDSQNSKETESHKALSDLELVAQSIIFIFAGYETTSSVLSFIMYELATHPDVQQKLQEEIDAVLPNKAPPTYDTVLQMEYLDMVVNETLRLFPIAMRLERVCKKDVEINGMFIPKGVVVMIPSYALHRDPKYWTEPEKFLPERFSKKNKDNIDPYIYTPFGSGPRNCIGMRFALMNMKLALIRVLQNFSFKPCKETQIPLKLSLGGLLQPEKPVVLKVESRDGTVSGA
Chain of Rap guanine nucleotide exchange factor 3 (Homo sapiens) (O95398 whole entry, looked up): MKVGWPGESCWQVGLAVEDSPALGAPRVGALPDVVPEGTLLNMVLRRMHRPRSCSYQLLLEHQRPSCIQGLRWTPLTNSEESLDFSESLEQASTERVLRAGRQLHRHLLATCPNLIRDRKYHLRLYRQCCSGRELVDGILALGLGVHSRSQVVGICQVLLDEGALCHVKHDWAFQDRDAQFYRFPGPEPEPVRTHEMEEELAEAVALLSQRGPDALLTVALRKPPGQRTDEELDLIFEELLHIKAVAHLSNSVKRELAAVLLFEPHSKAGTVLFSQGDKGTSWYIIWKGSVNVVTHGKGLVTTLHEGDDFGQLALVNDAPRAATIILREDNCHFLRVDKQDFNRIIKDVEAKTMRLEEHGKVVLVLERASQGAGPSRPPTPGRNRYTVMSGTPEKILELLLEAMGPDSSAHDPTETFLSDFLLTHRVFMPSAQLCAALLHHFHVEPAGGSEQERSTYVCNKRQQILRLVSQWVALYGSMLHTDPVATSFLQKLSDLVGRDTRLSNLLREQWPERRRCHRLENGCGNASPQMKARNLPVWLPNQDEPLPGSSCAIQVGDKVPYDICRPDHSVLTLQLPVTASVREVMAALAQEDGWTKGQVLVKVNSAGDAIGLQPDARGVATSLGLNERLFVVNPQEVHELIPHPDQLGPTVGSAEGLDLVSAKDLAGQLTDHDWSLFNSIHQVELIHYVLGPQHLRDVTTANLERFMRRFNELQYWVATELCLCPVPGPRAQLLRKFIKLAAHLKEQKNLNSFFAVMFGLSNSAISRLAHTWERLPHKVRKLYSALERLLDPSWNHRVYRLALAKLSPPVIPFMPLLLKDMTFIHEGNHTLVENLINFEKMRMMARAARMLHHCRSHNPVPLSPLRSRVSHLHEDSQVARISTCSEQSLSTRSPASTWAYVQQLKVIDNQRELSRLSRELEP
Chain of Cytochrome P450 2D6 (Homo sapiens) (P10635 whole entry, looked up): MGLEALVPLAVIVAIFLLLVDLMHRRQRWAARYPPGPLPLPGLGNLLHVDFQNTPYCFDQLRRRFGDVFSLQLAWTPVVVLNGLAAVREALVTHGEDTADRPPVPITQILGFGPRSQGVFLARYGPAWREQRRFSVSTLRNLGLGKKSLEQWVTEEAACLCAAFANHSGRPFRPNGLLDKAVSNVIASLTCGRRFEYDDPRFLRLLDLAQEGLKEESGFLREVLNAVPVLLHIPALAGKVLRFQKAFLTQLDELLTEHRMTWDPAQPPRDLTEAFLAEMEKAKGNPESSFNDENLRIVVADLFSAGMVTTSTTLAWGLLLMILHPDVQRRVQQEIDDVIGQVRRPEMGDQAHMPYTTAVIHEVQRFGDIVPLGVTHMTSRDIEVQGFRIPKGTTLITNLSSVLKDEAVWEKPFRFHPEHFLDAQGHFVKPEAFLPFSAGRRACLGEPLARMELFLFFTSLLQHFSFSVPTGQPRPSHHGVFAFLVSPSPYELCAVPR
Chain of Cytochrome P450 2C19 (Homo sapiens) (P33261 whole entry, looked up): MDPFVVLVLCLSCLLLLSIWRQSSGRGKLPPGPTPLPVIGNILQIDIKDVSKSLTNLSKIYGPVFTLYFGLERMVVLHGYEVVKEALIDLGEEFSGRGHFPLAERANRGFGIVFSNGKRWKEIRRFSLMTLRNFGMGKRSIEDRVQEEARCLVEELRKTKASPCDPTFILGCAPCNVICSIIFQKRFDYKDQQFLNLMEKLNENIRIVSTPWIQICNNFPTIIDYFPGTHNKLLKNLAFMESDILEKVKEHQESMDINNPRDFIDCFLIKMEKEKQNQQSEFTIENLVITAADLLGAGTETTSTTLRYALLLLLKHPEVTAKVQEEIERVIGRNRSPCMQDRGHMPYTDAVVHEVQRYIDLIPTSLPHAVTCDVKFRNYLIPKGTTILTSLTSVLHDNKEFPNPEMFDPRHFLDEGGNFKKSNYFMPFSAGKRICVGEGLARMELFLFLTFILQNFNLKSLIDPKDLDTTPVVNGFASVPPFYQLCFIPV
Chain of Glutathione peroxidase 1 (Homo sapiens) (P07203 whole entry, looked up): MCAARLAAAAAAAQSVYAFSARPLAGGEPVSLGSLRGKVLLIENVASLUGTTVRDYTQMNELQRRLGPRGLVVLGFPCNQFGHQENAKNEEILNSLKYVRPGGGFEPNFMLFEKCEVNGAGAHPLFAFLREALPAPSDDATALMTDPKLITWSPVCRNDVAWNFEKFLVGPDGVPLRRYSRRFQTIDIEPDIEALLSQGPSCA
Chain of Cytochrome P450 1A2 (Homo sapiens) (P05177 whole entry, looked up): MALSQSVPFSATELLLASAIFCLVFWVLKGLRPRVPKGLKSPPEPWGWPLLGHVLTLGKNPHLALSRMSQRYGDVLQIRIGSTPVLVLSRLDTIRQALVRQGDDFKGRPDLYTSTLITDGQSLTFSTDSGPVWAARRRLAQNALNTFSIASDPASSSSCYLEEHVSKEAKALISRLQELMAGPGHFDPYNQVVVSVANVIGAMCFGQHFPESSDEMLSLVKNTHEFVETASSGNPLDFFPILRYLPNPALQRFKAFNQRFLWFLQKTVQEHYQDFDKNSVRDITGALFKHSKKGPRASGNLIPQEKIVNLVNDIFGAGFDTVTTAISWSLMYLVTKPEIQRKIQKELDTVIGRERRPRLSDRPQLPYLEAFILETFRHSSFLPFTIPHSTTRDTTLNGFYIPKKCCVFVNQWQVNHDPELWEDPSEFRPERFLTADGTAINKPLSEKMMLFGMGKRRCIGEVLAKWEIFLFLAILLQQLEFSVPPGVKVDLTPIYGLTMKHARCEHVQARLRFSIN
Chain of Cytochrome P450 2C9 (Homo sapiens) (P11712 whole entry, looked up): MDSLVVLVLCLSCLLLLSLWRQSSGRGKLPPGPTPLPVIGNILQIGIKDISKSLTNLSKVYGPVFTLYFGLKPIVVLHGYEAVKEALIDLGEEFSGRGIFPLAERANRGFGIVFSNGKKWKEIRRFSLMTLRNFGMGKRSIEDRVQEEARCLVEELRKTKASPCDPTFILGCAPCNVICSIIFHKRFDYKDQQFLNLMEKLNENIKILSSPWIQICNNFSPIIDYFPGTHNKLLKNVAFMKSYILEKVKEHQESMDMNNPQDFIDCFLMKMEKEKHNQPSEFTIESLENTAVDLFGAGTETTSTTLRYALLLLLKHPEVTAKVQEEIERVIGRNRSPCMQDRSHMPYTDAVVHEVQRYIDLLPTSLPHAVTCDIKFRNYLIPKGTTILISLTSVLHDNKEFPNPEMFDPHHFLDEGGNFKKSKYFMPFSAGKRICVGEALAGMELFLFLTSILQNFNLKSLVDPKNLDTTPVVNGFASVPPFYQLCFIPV
Chain of Nuclear receptor subfamily 1 group I member 3 (Homo sapiens) (Q14994 whole entry, looked up): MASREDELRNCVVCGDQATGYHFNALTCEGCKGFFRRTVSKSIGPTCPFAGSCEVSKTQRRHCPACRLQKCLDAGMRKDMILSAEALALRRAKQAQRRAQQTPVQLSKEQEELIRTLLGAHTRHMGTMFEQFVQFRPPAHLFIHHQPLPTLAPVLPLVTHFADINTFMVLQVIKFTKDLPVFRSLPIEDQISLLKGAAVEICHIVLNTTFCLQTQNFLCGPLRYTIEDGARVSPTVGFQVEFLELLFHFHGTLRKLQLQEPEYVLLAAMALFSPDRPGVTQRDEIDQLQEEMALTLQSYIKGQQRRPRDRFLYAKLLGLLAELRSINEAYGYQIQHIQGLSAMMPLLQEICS

Turning to `CCC(/C=C/[C@@H](C)[C@H]1CCC2C3CC=C4C[C@@H](O)CC[C@]4(C)C3CC[C@@]21C)C(C)C` (some centres undefined), the Potency result in test [1] and in test [2] was “inactive” in each case. The call in test [3], in test [4], in [5], in test [6], in [7] and in test [8] was inactive. Besides, the outcome in [9], in test [10], in test [11], in test [12], in [13] and in test [15] was inactive. Moreover, the call in test [16], in test [17] and in [18] was inactive. For the same compound, in test [14], the max response was 3.05%.

In the case of `Cc1ccc(/C=C2\C(=O)C3(C)CCC2C3(C)C)cc1` (centres undefined), the Potency entry in [1], in test [19] and in test [20] was “inactive” each time. For the same compound, the Potency in [2] is 8.49 µM (active).

On to `C=C(C)[C@H]1CC=C(C)CC1`, for which the Potency entry in test [1] and in test [2] was “inactive” in each case. Also, the compound was classed as inactive in test [3], in test [4], in test [5], in test [6], in [7] and in test [8]. Further, the compound was called inactive in [9], in [10], in [11], in test [12], in test [13] and in test [15]. Further, the result in test [16], in test [17] and in test [18] was inactive. The max response in test [14] was -0.263%.

`Cc1ccc2c(c1)-c1c(c(C(=O)N3CCN(c4cc(C)ccc4C)CC3)nn1C)CS2`: the figures for the Potency in [21], in test [2] and in test [25] were 18.3 µM (active), 2.39 µM (active) and 3.79 µM (active), respectively. Further, the Potency entry in test [1], in test [22], in test [23], in [24], in test [26] and in [27] was “inactive” throughout.

With `Cc1cccn2c(=O)c3cc(C#N)c(=O)n(-c4nnc(SCc5ccc(Cl)cc5)s4)c3nc12`, the Potency result in test [1] is “inactive”. In addition, the Potency in test [2] was 6.01 µM (active).

Consider `Cc1cc(-c2nc(CN3CCC(C(=O)NCCCN4C[C@H](C)C[C@H](C)C4)CC3)co2)ccc1F`, for which the Potency in [1] is 0.952 µM (active). Also, the Potency result in test [2] and in [19] was “inactive” in each case.

As to `COc1ccc(CCNc2nc(SCc3ccccc3Cl)nc3ccccc23)cc1OC`, the results for the Potency in test [1] and in test [2] were 0.756 µM (active) and 0.19 µM (active), respectively.

As for `COc1cccc(Cn2c(SCC(=O)N3CCN(c4ccc(F)cc4)CC3)nc3ccccc32)c1`, the Potency is 10.7 µM (active) in test [1] and 2.13 µM (active) in test [2].

For `CCCCCCCCC=CCCCCCCCC(=O)NCCOC(=O)CC(C(=O)O)S(=O)(=O)O` (centres undefined), the Potency in test [1] was 13.5 µM (active); in [2], 8.49 µM (active). Also, the Potency entry in test [19] and in [20] was “inactive” in each case.

As for `OCC=Cc1ccccc1`, the Potency result in test [1], in test [19] and in test [20] was “inactive” in each case. Besides, the Potency in test [2] was 19 µM (active). In addition, the outcome in [6], in test [7], in test [8], in test [9], in [10] and in test [11] was inactive. The call in [12], in [13], in test [15], in test [16], in [17] and in [18] was inactive. Besides, the max response in [14] is 2.25%.

Values taken from PubChem BioAssay (NCATS).
